From PubChem BioAssay
Compounds with a hit are over-represented: about 4.1% of the library has one in this group of screens.
DAX1 inh-1: DAX1 (NR0B1) inhibitors on StAR promoter, primary screen, cell-based, luminescence, SF-1 (NR5A1), full-length DAX-1. AID 652010, 2013. inhibition, % at 6.8 µM. HEK293T StAR-luciferase reporter, SF-1/DAX-1 repression relief. 1.1% of 370,000 active;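 active = inhibition above the mean over all tested compounds plus 3 SD, cut at about 3.6% in these data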;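 also: 0% = DAX-1 cells with DMSO and 100% = cells lacking DAX-1 with DMSO; higher inhibition means more luminescence from relief of DAX-1 repression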
DAX1 inh-2: DAX1 (NR0B1) inhibitors, primary screen, cell-based, HEK293, Gal4-DAX1, luciferase luminescence | 0.99% of 340,000 active | Nuclear receptor subfamily 0 group B member 1 (Homo sapiens), P51843 | inhibition, % at 6.75 µM | HEK293 Gal4-DAX1 luciferase reporter | AID 504766, 2011;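 active = inhibition above the mean over all tested compounds plus 3 SD, cut at about 4.2% in these data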;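 also: 0% = DAX1-transfected cells with DMSO and 100% = empty-vector control cells with DMSO; inhibition shows as a rise in luminescence from relieved DAX1 repression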
Target sequence (P51843 207-470 limits assumed): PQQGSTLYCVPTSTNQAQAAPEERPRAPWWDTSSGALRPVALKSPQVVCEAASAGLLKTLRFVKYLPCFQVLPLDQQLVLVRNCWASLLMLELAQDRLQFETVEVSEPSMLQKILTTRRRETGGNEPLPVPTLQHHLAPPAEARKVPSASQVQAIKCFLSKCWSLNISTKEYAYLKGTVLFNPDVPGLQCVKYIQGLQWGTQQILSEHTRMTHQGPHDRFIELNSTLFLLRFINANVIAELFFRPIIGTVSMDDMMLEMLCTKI
ssDAF12 agonist: S. stercoralis DAF-12 nuclear receptor activators, primary screen, cell-based, luminescence, HEK293, GRIP1 co-expression, lit1-tk-luc; 1% of 370,000 active; activation, % at 6.8 µM; Nuclear hormone receptor DAF-12 (Strongyloides stercoralis); HEK293 ssDAF-12/GRIP1 lit1-tk-luc reporter; % of 3 µM dafachronic acid response;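 active = activation above the mean over all tested compounds plus 3 SD, cut at about 0.9% in these data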;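 also: 0% = DMSO-only wells and 100% = 3 µM delta7-dafachronic acid wells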
hgDAF-12 ag: H. glycines DAF-12 receptor agonists, primary screen, cell-based, luminescence, HEK293, GAL4 fusion, UAS-luciferase; Nuclear hormone receptor DAF-12 (Heterodera glycines), GAL4 fusion; HEK293 GAL4-hgDAF12 UAS-luciferase reporter, agonist luminescence; normalized to butyrate control; activation, % at 6.8 µM; 1.8% of 370,000 active;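 active = activation above a cutoff set at the mean of all screened compounds plus 3 SD, cut at about 10% in these data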;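 also: 0% = DMSO wells and 100% = sodium butyrate wells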
hcDAF12 agonist: H. contortus DAF-12 nuclear receptor activators, primary screen, cell-based, luminescence, HEK293, lit1-tk-luc reporter; activation, % at 6.8 µM; HEK293 hcDAF-12 lit1-tk-luc reporter; 0% DMSO, 100% Δ7-dafachronic acid; 1.4% of 370,000 active; AID 652067, 2013;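 active = activation above the mean of all tested compounds plus 3 SD, cut at about 5.5% in these data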;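 also: 100% = response to 3 µM Δ7-dafachronic acid high control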
hgDAF12 ag: H. glycines DAF-12 receptor agonists, confirmation, cell-based, luminescence, HEK293, GAL4-LBD fusion | shares compounds with hgDAF-12 ag | HEK293 GAL4-hgDAF12 luciferase reporter, agonist mode; percent of butyrate response | 80% of 3,300 active | activation, % at 6.8 µM | AID 743050, 2013;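 active = mean activation over triplicate wells above the hit cutoff derived from the earlier primary screen, cut at about 11% in these data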;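 also: 0% = DMSO low control and 100% = 2 mM sodium butyrate high control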
LXRb DAF12 ctr: LXR agonists, Gal4 luciferase reporter, confirmation, counter-screen for hgDAF-12 agonist project, cell-based, luminescence, HEK293, H. glycines campaign; shares compounds with hgDAF-12 ag; 24 h; activation, % at 6.8 µM; 3,300 tested, under 10 active;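 active = mean activation of the triplicate above a set limit carried over from the primary screen, none filed active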
Active calls of the source: *.

For Cc1ccc(-c2nnc(-c3ccc4ccccc4c3)o2)cc1 the results were DAX1 inh-1 0.7, DAX1 inh-2 2.3, ssDAF12 agonist -0.4, hgDAF-12 ag 6.5 and hcDAF12 agonist 3.2.
`Cc1ccc(NC(=O)c2ccccc2)cc1` gave DAX1 inh-1 1.6, DAX1 inh-2 1.9, ssDAF12 agonist 0.5, hgDAF-12 ag 13.7*, hcDAF12 agonist 2.7, hgDAF12 ag 16.6* and LXRb DAF12 ctr 0.8.
`O=C(Nc1cccnc1)c1ccc(N2CCOCC2)c([N+](=O)[O-])c1` gave DAX1 inh-1 0.0, DAX1 inh-2 1.2, ssDAF12 agonist -1.6, hgDAF-12 ag 0.1 and hcDAF12 agonist -1.3.
COc1ccc(NC(=O)C2=Cc3cccc(OC)c3OC2)cc1 was read as DAX1 inh-1 1.8, DAX1 inh-2 1.5, ssDAF12 agonist -1.0, hgDAF-12 ag 14.7*, hcDAF12 agonist 0.4, hgDAF12 ag 10.1 and LXRb DAF12 ctr 0.5.
For CCn1c(O)c(/C=C2\C=Nc3ccccc32)sc1=O the results were DAX1 inh-1 2.0, DAX1 inh-2 2.2, ssDAF12 agonist -0.4, hgDAF-12 ag 14.0*, hcDAF12 agonist 4.5, hgDAF12 ag 21.5* and LXRb DAF12 ctr 0.7.
`Cc1ccc(NC(=O)c2ccc(Cl)c(N3C(=O)C=CC3=O)c2)cc1` gave DAX1 inh-1 3.8*, DAX1 inh-2 2.6, ssDAF12 agonist 0.5, hgDAF-12 ag 13.5*, hcDAF12 agonist 3.4, hgDAF12 ag -0.1 and LXRb DAF12 ctr 0.0.
For Cc1ccccc1NC(=S)N/N=C/c1ccc(O)cc1O the results were DAX1 inh-1 0.8, DAX1 inh-2 3.9, ssDAF12 agonist -0.1, hgDAF-12 ag 20.3*, hcDAF12 agonist 3.9, hgDAF12 ag 7.1 and LXRb DAF12 ctr 0.3.
For COC(=O)c1ccc(Cn2ccc3ccc(-c4ccc5ccn(C(=O)c6ccc(C)cc6)c5c4)cc32)cc1 the results were DAX1 inh-1 -0.1, ssDAF12 agonist -0.1, hgDAF-12 ag -1.9 and hcDAF12 agonist 2.8.
Cc1nc(NC(=O)c2ccccc2)sc1C was read as DAX1 inh-1 2.5, DAX1 inh-2 2.7, ssDAF12 agonist 1.0*, hgDAF-12 ag 13.6*, hcDAF12 agonist 3.4, hgDAF12 ag 15.9* and LXRb DAF12 ctr 0.8.
Screening O=C(Nc1nc(-c2nc3ccccc3s2)cs1)c1ccco1 returned DAX1 inh-1 4.5*, DAX1 inh-2 1.0, ssDAF12 agonist 0.3, hgDAF-12 ag 18.9*, hcDAF12 agonist 2.4, hgDAF12 ag 7.4 and LXRb DAF12 ctr 0.4.
`O=C(Nc1nc2cc3c(cc2s1)OCO3)c1ccco1` gave DAX1 inh-1 3.5, DAX1 inh-2 -4.9, ssDAF12 agonist 0.1, hgDAF-12 ag 19.0*, hcDAF12 agonist 4.8, hgDAF12 ag 8.6 and LXRb DAF12 ctr 0.6.
CCN(CC)CCCN1C(=O)C(=O)/C(=C(/O)c2ccc(OC)cc2)C1c1ccco1 (configuration not stated) was read as DAX1 inh-1 -0.5, DAX1 inh-2 0.2, ssDAF12 agonist -1.2, hgDAF-12 ag 14.1*, hcDAF12 agonist 1.0, hgDAF12 ag 3.8 and LXRb DAF12 ctr 0.1.
Screening Cc1cc(/C=N/NC(=O)c2cccs2)c(C)n1-c1cnccn1 returned DAX1 inh-1 3.9*, DAX1 inh-2 1.6, ssDAF12 agonist -0.1, hgDAF-12 ag 15.8*, hcDAF12 agonist 4.2, hgDAF12 ag 15.1* and LXRb DAF12 ctr 0.6.
